Laboratory results reported in PubChem BioAssay (Tox21).
Results filed as inconclusive are left out. A call without a number means that no potency is given here. Values without a mark were called inactive. The source made the active and inactive calls. The call rests on the fitted dose curve.

assay: p53 small molecule agonists, cell-based qHTS assay: qHTS cell viability counter screen (AID 1963581); conditions: p53RE-bla HCT-116 viability, ATP luminescence, 16 h; series mostly up to 66 µM; further: nearly all actives have a fitted effect of over 45% in size
Text: National Center for Advancing Translational Sciences [NCATS]
Division of Preclinical Innovation [DPI]
U.S. Environmental Protection Agency [EPA]
National Institutes of Environmental Health Sciences [NIEHS]
National Toxicology Program [NTP]
U.S. Food and Drug Administration [FDA]
p53, a tumor suppressor protein, is activated following cellular insult, including DNA damage and other cellular stresses. The activation of p53 regulates cell fate by inducing DNA repair, cell cycle arrest, apoptosis, or cellular senescence. The activation of p53, therefore, is a good indicator of DNA damage and other cellular stresses. The CellSensor p53RE-bla HCT-116 cell line (Invitrogen) contains a stably integrated beta-lactamase reporter gene under control of the p53 response elements. The activation of the reporter gene under culture conditions can be detected by fluorescence intensity. This cell line was used to screen the Tox21 compound library in a 1536-well plate format and to identify agonists that activate the p53 signaling pathway. The cytotoxicity of the Tox21 compound library against the p53 RE-bla HCT-116 cell line was tested in parallel by measuring the intra cellular ATP content in the same wells.
Tox21 Assay Protocol Summary:
The p53RE-bla cells were dispensed at 4,000 cells/5 ul/well in 1536-well black wall/clear bottom plates using a Multidrop dispenser. After the assay plates were incubated at a 37 C/5% CO2 incubator for 5 hours, 23 nL of compounds dissolved in DMSO, positive controls or DMSO only was transferred to the assay plate by a pin tool. The plates were incubated at 37 C for 16 hours. After 1 uL of LiveBLAzerTM B/G FRET substrate was added using a Flying Reagent Dispenser, the plates were incubated at room temperature for 2 hours, and fluorescence intensity was measured by an Envision plate reader. For cell viability readout that measures cytotoxicity, 4 ul/well of CellTiter-Glo reagent was added into the assay plates using a Flying Reagent Dispenser. After 30 min incubation at room temperature, the luminescence intensity in the plates was measured using a ViewLux plate reader.
Potency means the concentration at half of the fitted maximal effect.

**Q.** With `CCCCN(CCCC)CC(O)c1cc(Cl)cc2c1-c1ccc(Cl)cc1/C2=C/c1ccc(Cl)cc1` (stereo not given) as the molecule, how does the Potency read?
**A.** inactive

**Q.** With `CCCC/C=C/C=C\C=O` as the molecule, how does the Potency read?
**A.** inactive

**Q.** For `C=CC(=O)OCCC#N`, which Potency is on record?
**A.** inactive

**Q.** With `CNC(=O)C(c1ccccc1)c1ccccc1` as the molecule, how does the Potency read?
**A.** inactive

**Q.** With `O=S(=O)(c1cccc2cnccc12)N1CCCNCC1` as the molecule, how does the Potency read?
**A.** inactive

**Q.** With `COc1ccc(C(=O)c2ccc(C)cc2)c(O)c1` as the molecule, how does the Potency read?
**A.** inactive

**Q.** With `CCC(CC)CO` as the molecule, how does the Potency read?
**A.** inactive

**Q.** Which Potency does the source give for `NCCCCCCNCCCCCCN` here?
**A.** inactive

**Q.** Which Potency does the source give for `COCCc1ccc(OCC2CO2)cc1` (stereo not given) here?
**A.** inactive

**Q.** With `Nc1ccc(/C=C/c2ccc(N)cc2S(=O)(=O)O)c(S(=O)(=O)O)c1` as the molecule, how does the activity change, negative = cytotoxicity read?
**A.** -1.67% [at 0.249 µM]

**Q.** Which Potency does the source give for `COc1cc(C(=O)OCCCN2CCCN(CCCOC(=O)c3cc(OC)c(OC)c(OC)c3)CC2)cc(OC)c1OC` here?
**A.** inactive

**Q.** For `CCN=C1C=CC(=C(c2ccc(N(CC)CC)cc2)c2ccc(N(CC)CC)cc2)c2ccccc21`, which Potency is on record?
**A.** 36.1 µM (active)

**Q.** With `Cc1cccc(NC(=S)N(C)C)c1` as the molecule, how does the Potency read?
**A.** inactive

**Q.** For `Nc1ccc(C(=O)Nc2ccccc2N)cc1`, which Potency is on record?
**A.** inactive

**Q.** Which Potency does the source give for `C1CCC2(CCCCO2)OC1` here?
**A.** inactive

**Q.** Which Potency does the source give for `O=C1CC[C@@H](C(=O)O)N1` here?
**A.** inactive

**Q.** With `CC(=O)c1ccc2c(c1)N(CCCN1CCC(CCO)CC1)c1ccccc1S2` as the molecule, how does the Potency read?
**A.** inactive

**Q.** Which Potency does the source give for `COC(=O)C1=C(C)NC(C)=C(C(=O)OC)C1c1ccccc1[N+](=O)[O-]` here?
**A.** inactive

**Q.** For `O=C(O)O`, which activity change, negative = cytotoxicity is on record?
**A.** 11.6% [at 5.99 µM]

**Q.** For `COc1ccnc(CS(=O)c2nc3ccc(OC(F)F)cc3[nH]2)c1OC` (stereo not given), which Potency is on record?
**A.** inactive

**Q.** Which Potency does the source give for `Cn1c(NCCN(CCO)CCCc2ccc([N+](=O)[O-])cc2)cc(=O)n(C)c1=O` here?
**A.** inactive

**Q.** For `CC1(C)O[C@@H]2C[C@H]3[C@@H]4CCC5=CC(=O)C=C[C@]5(C)[C@H]4[C@@H](O)C[C@]3(C)[C@]2(C(=O)CO)O1`, which Potency is on record?
**A.** inactive

**Q.** For `CC(=O)NC1(c2cccc(F)c2)CCN(CC[C@@]2(c3ccc(Cl)c(Cl)c3)CN(c3ccccc3)C(=O)CO2)CC1`, which Potency is on record?
**A.** 36.5 µM (active)

**Q.** For `CC(C(=O)O)c1ccc2c(c1)[nH]c1ccc(Cl)cc12` (stereo not given), which Potency is on record?
**A.** inactive

**Q.** For `CN[C@@H]1[C@@H](O)[C@@H](O[C@@H]2[C@H](O)[C@H](O[C@H]3OC(CN)=CC[C@H]3N)[C@@H](N)C[C@H]2N)OCC1(C)O` (stereo not given in full), which Potency is on record?
**A.** inactive

**Q.** With `CCC(C)(C)C1CCC(O)CC1` (stereo not given) as the molecule, how does the Potency read?
**A.** inactive

**Q.** With `C[C@@H](CN(C)C)CN1c2ccccc2Sc2ccccc21` as the molecule, how does the Potency read?
**A.** inactive

**Q.** Which Potency does the source give for `CCCCCCCCCCCCCCCCCC[N+](C)(C)Cc1ccccc1` here?
**A.** 20.6 µM (active)

**Q.** With `CCCCCCCCNC` as the molecule, how does the Potency read?
**A.** inactive

**Q.** For `CC[C@@H]([C@H](C)O)n1ncn(-c2ccc(N3CCN(c4ccc(OC[C@@H]5CO[C@@](Cn6cncn6)(c6ccc(F)cc6F)C5)cc4)CC3)cc2)c1=O`, which Potency is on record?
**A.** inactive

**Q.** Which Potency does the source give for `Cc1cc(CCN2CCN(c3nsc4ccccc34)CC2)cc2c1NC(=O)CC2(C)C` here?
**A.** 45.8 µM (active)

**Q.** Which Potency does the source give for `COc1cc([N+](=O)[O-])ccc1N` here?
**A.** inactive

**Q.** For `CC(C)(c1ccc(Oc2ccc(N)cc2)cc1)c1ccc(Oc2ccc(N)cc2)cc1`, which Potency is on record?
**A.** inactive

**Q.** For `CCCCCCCCCCC1CO1` (stereo not given), which Potency is on record?
**A.** inactive

**Q.** Which Potency does the source give for `CCCCC/C=C\C/C=C\CCCCCCCC(=O)NC(C)c1ccccc1` (stereo not given) here?
**A.** inactive

**Q.** Which Potency does the source give for `Fc1ccccc1[C@@H](F)COC1CCC(Nc2ncnc3[nH]ncc23)CC1` (stereo not given in full) here?
**A.** inactive

**Q.** With `O=C1NC(=O)[C@@H]2CC=CC[C@H]12` as the molecule, how does the Potency read?
**A.** inactive

**Q.** Which Potency does the source give for `CCCCCOC(=O)Nc1nc(=O)n([C@@H]2O[C@H](C)[C@@H](O)[C@H]2O)cc1F` here?
**A.** inactive

**Q.** For `O=[N+]([O-])c1ccc2ncccc2c1`, which Potency is on record?
**A.** inactive

**Q.** With `CCOC(=O)[C@@](C)(N)Cc1ccc(O)c(O)c1` as the molecule, how does the Potency read?
**A.** inactive
